This passage reports growth results from PubChem BioAssay (NCI).

About 83,000 compounds went through this panel and 20% of them were active in at least one assay; those are over-represented in the sample as a whole.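 Each cell line was grown in a 96-well plate and treated with one concentration of compound for 48 hours. Values below 10 were considered active.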 Values without a mark were called inactive. The source made the active and inactive calls.

In the first test the test system is LOX IMVI melanoma. Briefly: NCI-60 one-dose screen, 48 h (100 = growth as untreated, 0 = no growth, -100 = all killed). The conditions noted are these: 10 µM unless noted.
`COc1ccc(OC)c(C(=O)/C=C/c2cc3c(c(OC)c2OC)OCO3)c1`: the growth was 47.8%.

Take `O=c1oc2ccccc2cc1C1=NN=C(SCc2ccccc2)SC1`: the growth is 99.7%. The same measure, in the same setting: under `COc1ccc(C(=S)N2CCN(c3ccccc3Cl)CC2)cc1OC` stands 92.7%; under `Cc1ccc(/C=C2\CN(C(=O)OC(C)(C)C)C/C(=C\c3ccc(C)cc3)C2=O)cc1`, -63.2% (active); under `O=C(Nc1nn(-c2ccc(Cl)cc2Cl)nc1-c1ccccc1)c1ccccc1`, 82.5%. Still for that read-out and setting: under `CCN(CC)c1ccc(/C=C/C(=O)c2ccc(Nc3nc(Nc4ccccc4)nc(Nc4ccccc4)n3)cc2)cc1` stands 40.3%; under `COC(=O)[C@H]1CCCN1C[C@@H](O)CN1C(=O)/C(=C\c2cc(OC)c(OC)c(OC)c2)c2ccccc21`, 97.2%. On to `CN(C)c1ccc(Nc2cc(-c3cccc(OC(F)(F)F)c3)nc3ccc(N4CCCC4)cc23)cc1`, for which the growth was -73.7% (active). Regarding `O=C(Nc1cc(Cl)ccc1O)c1ccc(Nc2ccnc(C(F)(F)F)c2)cc1`, the growth was 27.8%.

As for `COc1cc(OC)c2sc(-c3ccc(-n4cncc4-c4ccc(OC)c(OC)c4)cc3)nc2c1`, the growth was 59.1%. Same read-out and setting: under `O=C1c2cccnc2C(=O)c2c1c(C(=O)NCCCN1CCCCC1)c1ccccn21` stands -71.4% (active).

For `CCOC(=O)c1ccc2[nH]c(O)c(C(=Nc3ccc(N(C)C(=O)CN4CCN(C)CC4)cc3)c3ccccc3)c2c1`, the growth was -93.2% (active). On the same count and under the same terms, the same measure for `CCN1C(=O)N(CC)C2C1NN=c1s/c(=C\c3cccc([N+](=O)[O-])c3)c(=O)n12` (stereo unspecified): 16.7%; for `CC1=C(Nc2ccc(N3CCN(C)CC3)cc2)C(=O)c2cncnc2C1=O`: -13.6% (active); for `O=C1Nc2ccc(Br)cc2/C1=N/c1n[nH]c(=S)s1`: 90.3%.

With `CCN(c1ccc(Cl)cc1)c1nc(-c2ccc([N+](=O)[O-])cc2)cs1`, the growth was 93%. The same measure, in the same setting: under `C=C(C)[C@@H]1CC[C@]2(C)[C@H](CC=C3[C@@H]4[C@H](C)[C@@H](C)CC[C@]4(CO)CC[C@]32C)[C@@]1(C)CCCN` stands -99% (active); under `O=C(/C=C(/C=C/c1cccc2[nH]ccc12)OB(F)F)/C=C/c1cccc2[nH]ccc12`, -81.1% (active); under `CCN1CC(=O)N(/N=C2\C(=O)Nc3ccccc32)C1=S`, 86.5%. The same measure, in the same setting: under `CCN1CCN(c2cc(C(=O)Nc3nc(-c4cc(OC)c(OC)c(OC)c4)cs3)cc(C(F)(F)F)c2)CC1` stands 38.6%; under `COc1ccc(-c2nc(/C=C3\SC(=NCc4ccccc4)NC3=O)c3ccccn23)cc1`, -76.4% (active). Regarding `CCOC(=O)C(=Cc1cccc(Br)c1)C(=O)OCC`, the growth was -8.96% (active). Still for that read-out and setting: under `N#CC1=C(N)Oc2c(sc3c(F)cccc23)C1c1ccc(F)cc1` (stereo unspecified) stands 32.2%.

As to `CCOc1nc(-c2ccccc2)cc2c(O)c(C(=O)NN)[nH]c(=O)c12`, the growth was 101%. Consider `O=C1c2cccc(NCCN=Cc3cc(O)ccc3O)c2C(=O)c2c(NCCN=Cc3cc(O)ccc3O)cccc21`, for which the growth is -44.9% (active). On the same count and under the same terms, the same measure for `C=CCn1cc(-c2nc3ccccc3s2)c2cc(-c3ccc4c5c(cccc35)C(=O)N(N)C4=O)ccc21`: 95.9%. As for `CCOC(=O)CNP(=O)(OC[C@@H](Cc1ccccc1)NC(=O)c1cc2ccccc2s1)Oc1ccccc1` (stereo partly specified), the growth was 76.2%. Still for that read-out and setting: under `CCC(=C(c1ccc(OCCN2CCCC2)cc1)c1ccc(OCCN2CCCC2)cc1)c1ccc(Cl)cc1` stands -90.3% (active); under `Oc1c(Cl)cc(Cl)c2ccc(Cn3cc(-c4ccc(C(F)(F)F)cc4)nn3)nc12`, 9.23% (active); under `O=C(NCCCCNC(=O)OCc1ccc2c(Cl)cc(Cl)c(O)c2n1)OCc1ccc2c(Cl)cc(Cl)c(O)c2n1`, 14.4%. On the same count and under the same terms, the same measure for `CCN(CC)CCNC(=O)c1cn2ncnc(Oc3ccc(NC(=O)Nc4ccc(Cl)c(C(F)(F)F)c4)c(F)c3)c2c1C`: -95.4% (active).

For another test, the system named is SK-MEL-28 melanoma. The test is described as above. The conditions noted are these: 10 µM unless noted.
Consider `COc1cc(OC)cc(C2=C3CC[C@@H]4[C@H](CC[C@]5(C)C(=O)CC[C@@H]45)C3=CC3C(O)c4cccnc4N4C(=O)COC234)c1` (stereo partly specified), for which the growth was 115%.

For the compound `CC(=O)Cc1nsc(NC(=O)c2cc(-c3cc(Cl)cc(Cl)c3)oc2C)n1`, the growth is 103%. Same read-out and setting: the same measure for `CCOC(=O)c1cn2ncnc(Oc3ccc(NC(=O)NC4CCCCC4)c(Cl)c3)c2c1C`: 93.9%; for `Cc1nnc(NC(=O)c2nc(S(=O)(=O)Cc3ccc(F)cc3)ncc2Cl)s1`: 50.5%. On the same count and under the same terms, the same measure for `C#CCOc1ccc2ncnc(Nc3ccc(NC(=O)CCl)cc3)c2c1`: 36.2%. On the same count and under the same terms, the same measure for `CCOC(=O)C#Cc1c(C(=O)OCC)nnn1[C@@H]1O[C@H](CO)[C@H]2OC3(CCCCC3)O[C@H]21`: 101%; for `C/C(=N/O)c1ccc(F)cc1`: 126%.

In the case of `CCOC(=O)Cn1c(O)c(N=Nc2ccc(S(N)(=O)=O)cc2)c2cc(Br)ccc21`, the growth was 85.2%. Same read-out and setting: under `Cc1nc(N2CCOCC2)sc1S(N)(=O)=O` stands 104%; under `COc1ccc(OC)c(C(=O)/C=C/c2cc3c(c(OC)c2OC)OCO3)c1`, 89.7%; under `O=c1oc2ccccc2cc1C1=NN=C(SCc2ccccc2)SC1`, 109%. The same measure, in the same setting: under `COc1ccc(C(=S)N2CCN(c3ccccc3Cl)CC2)cc1OC` stands 103%; under `Cc1ccc(/C=C2\CN(C(=O)OC(C)(C)C)C/C(=C\c3ccc(C)cc3)C2=O)cc1`, 87.3%; under `O=C(Nc1nn(-c2ccc(Cl)cc2Cl)nc1-c1ccccc1)c1ccccc1`, 104%. As to `CCN(CC)c1ccc(/C=C/C(=O)c2ccc(Nc3nc(Nc4ccccc4)nc(Nc4ccccc4)n3)cc2)cc1`, the growth was 65.6%. On the same count and under the same terms, the same measure for `COC(=O)[C@H]1CCCN1C[C@@H](O)CN1C(=O)/C(=C\c2cc(OC)c(OC)c(OC)c2)c2ccccc21`: 123%; for `CN(C)c1ccc(Nc2cc(-c3cccc(OC(F)(F)F)c3)nc3ccc(N4CCCC4)cc23)cc1`: -85.3% (active). Take `O=C(Nc1cc(Cl)ccc1O)c1ccc(Nc2ccnc(C(F)(F)F)c2)cc1`: the growth was 83.6%.

With `COc1cc(OC)c2sc(-c3ccc(-n4cncc4-c4ccc(OC)c(OC)c4)cc3)nc2c1`, the growth is 71.8%. For `O=C1c2cccnc2C(=O)c2c1c(C(=O)NCCCN1CCCCC1)c1ccccn21`, the growth is 13.8%.

For `CCOC(=O)c1ccc2[nH]c(O)c(C(=Nc3ccc(N(C)C(=O)CN4CCN(C)CC4)cc3)c3ccccc3)c2c1`, the growth was -11.9% (active). Consider `CCN1C(=O)N(CC)C2C1NN=c1s/c(=C\c3cccc([N+](=O)[O-])c3)c(=O)n12` (stereo unspecified), for which the growth was 61.4%. Still for that read-out and setting: under `CC1=C(Nc2ccc(N3CCN(C)CC3)cc2)C(=O)c2cncnc2C1=O` stands 121%; under `O=C1Nc2ccc(Br)cc2/C1=N/c1n[nH]c(=S)s1`, 114%.

With `CCN(c1ccc(Cl)cc1)c1nc(-c2ccc([N+](=O)[O-])cc2)cs1`, the growth is 105%.

For `C=C(C)[C@@H]1CC[C@]2(C)[C@H](CC=C3[C@@H]4[C@H](C)[C@@H](C)CC[C@]4(CO)CC[C@]32C)[C@@]1(C)CCCN`, the growth was -35.3% (active). The same measure, in the same setting: under `O=C(/C=C(/C=C/c1cccc2[nH]ccc12)OB(F)F)/C=C/c1cccc2[nH]ccc12` stands -14.3% (active). The same measure, in the same setting: under `CCN1CC(=O)N(/N=C2\C(=O)Nc3ccccc32)C1=S` stands 111%; under `CCN1CCN(c2cc(C(=O)Nc3nc(-c4cc(OC)c(OC)c(OC)c4)cs3)cc(C(F)(F)F)c2)CC1`, 51.8%. On the same count and under the same terms, the same measure for `COc1ccc(-c2nc(/C=C3\SC(=NCc4ccccc4)NC3=O)c3ccccn23)cc1`: -43.9% (active); for `CCOC(=O)C(=Cc1cccc(Br)c1)C(=O)OCC`: 39.2%. `N#CC1=C(N)Oc2c(sc3c(F)cccc23)C1c1ccc(F)cc1` (stereo unspecified): the growth was 64%.

In the case of `CCOc1nc(-c2ccccc2)cc2c(O)c(C(=O)NN)[nH]c(=O)c12`, the growth is 99.8%. As for `O=C1c2cccc(NCCN=Cc3cc(O)ccc3O)c2C(=O)c2c(NCCN=Cc3cc(O)ccc3O)cccc21`, the growth is -30.9% (active).

Regarding `C=CCn1cc(-c2nc3ccccc3s2)c2cc(-c3ccc4c5c(cccc35)C(=O)N(N)C4=O)ccc21`, the growth is 109%. In the case of `CCOC(=O)CNP(=O)(OC[C@@H](Cc1ccccc1)NC(=O)c1cc2ccccc2s1)Oc1ccccc1` (stereo partly specified), the growth is 77%. On the same count and under the same terms, under `CCC(=C(c1ccc(OCCN2CCCC2)cc1)c1ccc(OCCN2CCCC2)cc1)c1ccc(Cl)cc1` stands -81.7% (active); under `Oc1c(Cl)cc(Cl)c2ccc(Cn3cc(-c4ccc(C(F)(F)F)cc4)nn3)nc12`, 51.2%; under `O=C(NCCCCNC(=O)OCc1ccc2c(Cl)cc(Cl)c(O)c2n1)OCc1ccc2c(Cl)cc(Cl)c(O)c2n1`, 50.6%.

For `CCN(CC)CCNC(=O)c1cn2ncnc(Oc3ccc(NC(=O)Nc4ccc(Cl)c(C(F)(F)F)c4)c(F)c3)c2c1C`, the growth is -86.6% (active).
